A selection: hits, their analogues and other compounds. The true share with any hit is near 8.2%.
KB-3-1 cytotox = KB-3-1 parental cell cytotoxicity. KB-3-1 viability, CellTiter-Glo ATP luminescence, 72 h. Potency, µM (top dose mostly 46.1 µM), actives largely listed as cytotoxic. 400,000 tested, 1.4% active. AID 1347075; further: on the % scale 0 is the no-effect control and ±100 the full control effect; nearly all actives have a fitted effect of over 60% in size
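Screening of KB-3-1 cells (DMEM, 10% FBS, phenol-red free) ran from lowest to highest compound concentration; after 72 h at 37 °C viability was read luminescently and curves fitted.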
SW480 rereplic = inducers of DNA re-replication in SW480 colon cancer cells | SW480 DNA re-replication, Hoechst DNA content imaging, 48 h | Potency, µM (doses to about 46.1 µM), without a hit: top-dose re-replication activation, most hits filed as activators | 340,000 tested, 1.8% active | AID 624297; further: % of control where 0% means no effect; nearly all actives have a fitted effect of over 55% in size
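Readout is total intensity of Hoechst-stained nuclei, excited at 405 nm and collected at 500-530 nm. Compound treatment lasted 48 hr at 37 C in 5% CO2 before staining.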
ELG1 DNA repair = blocks ELG1-dependent DNA repair in HEK293T cells. HEK293T ELG1-luciferase reporter, luminescence, 16 h; DNA damage induced by 5-fluorouridine. Potency, µM (titrated, usually from 46.1 µM), inactives show top-dose activity change, negative = inhibition, hits mostly inhibitors. 330,000 tested, 2.3% active. AID 504467; further: on the % scale 0 is the no-effect control and ±100 the full control effect; nearly all actives have a fitted effect of over 55% in size
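Luminescence from the luciferase reporter, measured 30 min after ONE-Glo reagent at room temperature, was the read-out. Beforehand, 2,000 cells per well were exposed for 16 hr at 37 °C to 5-fluorouridine together with compound or vehicle.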
KB-V1 cytotox = kills drug-selected multidrug resistant KB-V1 cells | KB-V1 MDR cells viability, CellTiter-Glo, 72 h | Potency, µM (titrated, usually from 46.1 µM), usual class: cytotoxic | 400,000 tested, 3.4% active; further: on the % scale 0 is the no-effect control and ±100 the full control effect; nearly all actives have a fitted effect of over 60% in size
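Cells of the MDR subline KB-V1 are plated, dosed with compound at multiple concentrations, and incubated 72 h at 37 degrees C; CellTiter-Glo is then added and luminescence read after 10 min.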
MCF10A rereplic = induces DNA re-replication in MCF 10a normal breast cells. MCF 10A DNA re-replication, Hoechst nuclear intensity, 48 h. Potency, µM (series often up to 46.1 µM), for the others: top-dose activity, positive = re-replication, actives largely listed as activators. 350,000 tested, 2.9% active. AID 624296; further: % of control where 0% means no effect; nearly all actives have a fitted effect of over 50% in size
* hit, by the source's call; i = inactive; ? = inconclusive; · = no result shown. The call rests on the fitted dose curve; in most records, active means well fitted curve in the direction sought with a large enough effect; inconclusive means small, poorly fitted or top-dose-only effect, or another doubt; inactive means no such curve, though single readings can be large; an effect the other way counts as inactive or inconclusive. Potency means the concentration at half of the fitted maximal effect.

SMILES	KB-3-1 cytotox	SW480 rereplic	ELG1 DNA repair	KB-V1 cytotox	MCF10A rereplic
CCC(C)[C@@H](NC(=O)OC(C)(C)C)c1nnc(S(=O)(=O)Cc2cccc(C)c2)o1 (stereo partly drawn)	i	?	?	i	16µM*
COc1ccc(NS(=O)(=O)c2cccc(NC(=O)c3cnccn3)c2)cc1Br	i	-19%	18µM*	i	6%
FC(F)(F)c1ccc(Oc2ccc3c(C(F)(F)F)cc(C(F)(F)F)nc3n2)cc1	i	2%	11%	i	9%
O=C(c1ccccc1)N1CCN(Cc2ccccc2)CC1	i	17%	7%	i	13µM*
CCOC(=O)c1c(NC(=O)CN2CCCCC2)sc(CN(C)C)c1-c1ccccc1	i	16µM*	-7%	i	26µM*
COc1ccc(-c2cn3cc(Br)cnc3n2)cc1	13µM*	?	?	10µM*	-2%
CC(=O)N1CCN(c2ccc(Oc3ncnc4sccc34)cc2)CC1	i	2%	21µM*	i	9%
CC1(C(=O)Nc2ccc3c(c2)OCCO3)CN(S(C)(=O)=O)CC(=O)N1CCCN1CCOCC1 (stereo not drawn)	i	·	·	i	·
O=C(COC(=O)CNC(=O)c1ccccc1)NCCNC(=O)COC(=O)CNC(=O)c1ccccc1	i	-4%	1%	i	-3%
COc1cc2nc(CN3CCN(S(=O)(=O)c4c(F)cccc4F)CC3)[nH]c(=O)c2cc1OC	i	-4%	5.8µM*	i	11%
COc1cccc(NC(=O)COC(=O)C2CC3CCCC(C2)C3=O)c1 (stereo not drawn)	i	-10%	7%	i	-6%
Cc1cccc(-c2cc(C(=O)O)c3c(-c4ccc(F)cc4)[nH]nc3n2)c1	i	·	·	i	·
COc1ccc(S(=O)(=O)Nc2cccc(-c3ccc(N4CCCCCC4)nn3)c2)cc1	i	·	·	i	·
CC(=O)Nc1ccc2[nH]c(C)cc(=O)c2c1	i	-4%	17%	?	-2%
CCCCOc1cccc(C(=O)Nc2cc(NC(=O)c3ccco3)ccc2OC)c1	i	·	·	i	·
COc1ccc2c(c1)[C@H]1[C@H](CO2)[C@H](c2ccccc2)[C@]2(C)C(=O)Nc3ccc(C)cc3C(=O)N12	?	?	-25%	i	21µM*
COc1ccc(/C=C/c2ccccn2)cc1	23µM*	·	·	i	·
Cc1ccnc2nc(C(=O)OCC(=O)N(CC(C)C)C3CCS(=O)(=O)C3)nn12 (stereo not drawn)	i	-15%	0%	?	9%
CCc1ccc(OCC(=O)N2c3ccccc3CCc3ccccc32)cc1	?	?	-15%	18µM*	?
COC(=O)c1cc(C(=O)N2CCOCC2)cc([N+](=O)[O-])c1	i	-8%	0%	i	-1%
CCOC(=O)c1nn(-c2cccc(Cl)c2)c2nc(CC(C)C)c(C#N)c(=O)n12	i	-8%	15%	?	23µM*
CC(CC(=O)NC(C)c1ccc2c(c1)OCCO2)c1ccccc1 (stereo not drawn)	i	-44%	0%	26µM*	5%
CCOC(=O)c1c(NCc2ccccc2)n[nH]c1C	i	-700%	7%	i	-1%
Cc1ccccc1Cn1nc(C)c(NC(=O)c2sc3ccccc3c2Cl)c1C	?	10%	26µM*	13µM*	?
CCN1CCN(CNC(=O)c2cnccn2)CC1	?	9%	15%	23µM*	16%
SMILES	KB-3-1 cytotox	SW480 rereplic	ELG1 DNA repair	KB-V1 cytotox	MCF10A rereplic
C/C(=N\NC(=O)c1ccc(NS(=O)(=O)c2cccs2)cc1)c1ccncc1	i	-1%	0%	i	3%
CC(=O)Nc1ccc(Nc2nc(-c3sc(NC(C)=O)nc3C)cs2)cc1	?	5%	23µM*	i	?
Cc1ccc(Cl)cc1NC(=O)C1CCN(c2nnc(C)c3c(C)n(-c4ccccc4)nc23)CC1	i	·	·	i	·
COc1ccc(C)cc1NC(=O)C(=O)c1cn(CC(=O)N2CCCC2)c2ccccc12	i	-3%	?	i	-4%
C1OCOCO1	·	-2%	·	·	1%
CN1CCN(C(=O)C2=C[C@@H](c3ccc4c(c3)OCO4)C[C@@H](OCc3ccc(CO)cc3)O2)CC1	i	-8%	11%	i	-1%
c1ccc(Cn2nnnc2C(c2cccs2)N2CCCCCC2)cc1 (stereo not drawn)	i	-5%	-14%	16µM*	-3%
C=CCn1c(SCC(=O)Nc2cccc(S(N)(=O)=O)c2)nc2sc(C)c(C)c2c1=O	i	-5%	?	23µM*	15%
O=C(O)C#CC(=O)O	i	·	·	i	·
Cc1cc(C)c(NS(=O)(=O)c2cccc3cccnc23)c(C)c1	i	0%	-21%	i	0%
CC(=O)c1cc(-c2ccccc2)n(CC(=O)NCc2ccccc2C)c1C	i	·	·	i	·
COc1ccc(C(=O)c2ccc(Cl)cc2)c2ccccc12	?	?	-29%	?	9.2µM*
Oc1cccc(C=NNc2ccccn2)c1	i	0%	·	?	2%
O=C(Cn1c2ncccc2c(=O)n1-c1ccccc1)Nc1cccc(C(F)(F)F)c1	i	·	·	i	·
Cc1cc(N2CCOCC2)n2nc(-c3cccc(F)c3)cc2n1	i	4%	-23%	?	?
CCC(NC(=O)CN1CCN(C(=O)c2cccs2)CC1)c1ccc(C)cc1 (stereo not drawn)	i	-15%	3%	i	-5%
COc1ccc(-c2[nH]c(-c3ccc(F)cc3)nc2SCC(=O)NCc2ccco2)cc1OC	i	-3%	18µM*	i	-1%
CN(C)c1ccc(NC(=O)c2ccc(Cn3cc([N+](=O)[O-])cn3)cc2)cc1	18µM*	?	?	i	?
Cc1onc(-c2ccccc2)c1C(=O)NC(=S)NNC(=O)c1ccccc1O	?	-5%	3%	?	26%
Cc1ccc(S(=O)(=O)N2CCN(C(=O)CSc3ncn[nH]3)CC2)c(C)c1	i	-8%	0%	i	4%
O=C(CSc1nc(=O)n2cc(Cl)ccc2n1)Nc1cccc2ccccc12	?	24%	1%	26µM*	0%
COc1ccc(C(=O)NCCc2c[nH]c3ccc(OC)cc23)cc1	i	-9%	-6%	i	4%
COc1ccc(C(=O)C[n+]2ccc(Cl)c3ccc(Cl)cc32)cc1	i	·	·	i	·

Compound activity: PubChem BioAssay, National Center for Advancing Translational Sciences (NCATS)
